Shown is part of a subset that was picked to be rich in hits.
ST2 IL33 inh = inhibitors of human ST2 (IL1RL1) binding to IL-33, primary screen, biochemical, AlphaLISA; AlphaLISA ST2-Fc/biotin-IL-33 interaction, 1 h; inhibition, % for hits at 17 µM; hit rate 2.3% among 78,000; Interleukin-1 receptor-like 1 (Homo sapiens), Q01638; in the data active = inhibition above about 30%
Target sequence (Q01638 whole entry, looked up): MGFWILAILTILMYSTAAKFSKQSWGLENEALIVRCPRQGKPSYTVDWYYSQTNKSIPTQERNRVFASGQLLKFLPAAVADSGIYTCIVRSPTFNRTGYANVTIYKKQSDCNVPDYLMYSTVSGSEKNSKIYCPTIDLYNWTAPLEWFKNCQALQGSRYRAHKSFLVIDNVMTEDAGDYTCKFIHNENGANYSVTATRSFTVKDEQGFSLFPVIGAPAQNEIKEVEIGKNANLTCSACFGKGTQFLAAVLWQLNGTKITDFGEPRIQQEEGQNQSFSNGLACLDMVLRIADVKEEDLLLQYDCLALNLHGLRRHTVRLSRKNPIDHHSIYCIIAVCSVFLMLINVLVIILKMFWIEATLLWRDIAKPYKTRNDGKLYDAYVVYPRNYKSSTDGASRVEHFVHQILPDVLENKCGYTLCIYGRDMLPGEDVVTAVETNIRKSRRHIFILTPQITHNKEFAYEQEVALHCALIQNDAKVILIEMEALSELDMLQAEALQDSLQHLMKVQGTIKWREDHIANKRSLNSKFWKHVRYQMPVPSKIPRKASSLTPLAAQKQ
* = called active by the depositor; i = inactive; ! = not active in a repeat.

SMILES | ST2 IL33 inh
CC(C)Cn1nc(-c2ccccc2)c2ccccc2c1=O | i
CCOc1cc(CN2CCCN(C)CC2)ccc1OC | i
CC(C)(C)c1ccc(S(=O)(=O)Nc2ccccn2)cc1 | i
Cc1ccncc1-c1cc2ccccc2o1 | i
Cc1cccc(-c2noc(CCC(=O)N3CCCC(N(C)C)CC3)n2)c1 (stereo not drawn) | i
CC(C)NC(=O)c1ccnc(N2CCN(Cc3ccn(C(C)C)c3)CC2)c1 | i
Cc1cccc(OCCCOc2ccc(/C=C3/C(=N)N4C=CSC4=NC3=O)cc2)c1C | i
CCCn1cnc2c(cnn2-c2ccc(F)cc2)c1=O | i
C=CCn1c(=O)[nH]c2cc(C(=O)NCc3ccc4c(c3)OCO4)ccc2c1=O | i
O=[N+]([O-])c1ccc(-n2ccc3ccccc32)cc1 | 32%*
CC(=O)Nc1ccc(S(N)(=O)=O)cc1 | i
CCOc1ccccc1N1COc2ccc3ccccc3c2C1 | i
COc1cc(C=Nc2cccc(C(C)=O)c2)cc(OC)c1OC | i
Cc1ccc(NC2SC(=O)N(c3ccccc3)C2=O)cc1 (stereo not drawn) | i
Cc1cn(-c2ccccc2)[nH]c1=O | i
C=C(C)Cn1cc(Oc2ccccc2)c(=O)c(C(=O)OCC)c1 | i
O=[N+]([O-])c1ccc(NS(=O)(=O)c2ccc(Br)cc2)cc1 | i
O=C(CSc1ncccn1)Nc1nc(-c2ccccc2)cs1 | i
O=C1/C(=C/c2c[nH]c3ccccc23)CC/C1=C\c1c[nH]c2ccccc12 | i
COc1ccc(C(=O)NC[C@H]2O[C@@H](CO)[C@@H](O)[C@H]2N2CCN(c3ccc(F)cc3)CC2)cc1 | i
COc1ccc(N2C(=O)C(N3C(=O)c4ccccc4C3=O)C2c2cccc(OC)c2)cc1 (stereo not drawn) | i
CC1CCc2c(sc(N=Cc3cccnc3)c2C#N)C1 (stereo not drawn) | 30%*
COc1ccccc1NC(=O)C1c2cc(OC)c(OC)cc2C(=O)N(C)C1c1cccs1 (stereo not drawn) | i
Cc1ccc(-n2cc3c([N+](=O)[O-])cc([N+](=O)[O-])cc3n2)cc1 | i
Brc1ccc(CSc2nnc3c(n2)[nH]c2ccccc23)cc1 | i
SMILES | ST2 IL33 inh
O=C(Cn1c(=O)oc2ccccc21)Nc1ccc(Cl)cc1Cl | 46%*
Nc1ncnc(Nc2ccc(Oc3ccccc3)cc2)c1[N+](=O)[O-] | i
Cc1nc(CCC(=O)N2CCOC(C(F)(F)F)C2)n[nH]1 (stereo not drawn) | i
O=C(C1CCCN1S(=O)(=O)c1cccc2nsnc12)N1CCC(Cc2ccccc2)CC1 (stereo not drawn) | i
C/C(=C\c1ccc(-c2ccc(Cl)c(C(=O)O)c2)o1)[N+](=O)[O-] | 32%*
O=C(Nc1ccc(CN2CCCC2)cc1)c1cc(F)c(F)cc1Cl | i
COc1ccc(/C=c2\sc3n(c2=O)CN(c2ccc(C(C)=O)cc2)CN=3)cc1 | i
COc1cc(NC(=O)/C=C/c2ccccc2)c2ncccc2c1 | 35%*
CC(C)c1nccn1CCOc1ccccc1 | i
Nc1nc(-c2ccccc2)cs1 | i
O=C(Nc1cc(Cl)ccc1Cl)c1cccc(Cl)c1 | i
CCCCNC(=O)c1sc2ccccc2c1Cl | i
O=[N+]([O-])c1ccccc1S(=O)(=O)Nc1ccc(Cl)c(Cl)c1 | i
CCN(CC)c1ccc(/C=C2\SC(=O)N(CC(=O)N3CCOCC3)C2=O)cc1 | i
CC(=O)c1ccccc1-c1cccc(C(=O)NC(C)C)c1 | i
COc1ccc(S(=O)(=O)N2CCN(c3nc(C)cc(Nc4ccccc4)n3)CC2)cc1C | 34%*
O=C1OC(c2cc([N+](=O)[O-])ccc2Cl)=N/C1=C\c1cccc(I)c1 | i
CN(C(=O)CCC(=O)NC1CCCCCC1)C1CC(C)(C)NC(C)(C)C1 | i
O=c1oc(-c2cc([N+](=O)[O-])ccc2Cl)nc2ccc(I)cc12 | i
COc1cc(NC(=O)c2ccc([N+](=O)[O-])cc2)c(OC)cc1NC(C)=O | i
CC1NC(=O)NC1CCCCC(=O)O (stereo not drawn) | 46%*
C=CCOc1ccc(/C=C2\SC(=O)N(CC(=O)N3CCOCC3)C2=O)cc1OC | 40%*
NNC(=O)CN1CCN(Cc2ccc3c(c2)OCO3)CC1 | i
Cc1noc(C)c1S(=O)(=O)N1CCC(C(=O)NC2CCCCC2)CC1 | i
Cc1ccc(C(NC(=O)CN2C(=O)c3ccccc3C2=O)c2ccccc2)cc1 (stereo not drawn) | i
SMILES | ST2 IL33 inh
COC(=O)C1=NNC(C(=O)c2ccccc2)C1c1ccc(C)cc1 (stereo not drawn) | i
Oc1cccc2ccc(/C=C/c3cc4c(cc3Cl)OCO4)nc12 | 32%*
Cc1ccc(-n2nc3ccc(NC(=O)c4ccc5c(c4)OCCO5)cc3n2)cc1Cl | 34%*
CCOc1cc(-c2nc3sc4c(c3c(=O)[nH]2)CCCC4)ccc1O | i
Cc1cccc(N=Cc2c(Nc3cccc(C)c3)nc3ccccn3c2=O)c1 | 44%*
Cc1ccc(NS(=O)(=O)c2ccc([N+](=O)[O-])cc2)c(C)c1 | i
O=C(O)CCC(=O)N[C@H]1CCN2C(=O)c3cc(-c4ccccc4F)ccc3NC(=O)[C@H]12 | i
O=C(CSc1nnc2c(n1)[nH]c1ccccc12)Nc1nc2ccc([N+](=O)[O-])cc2s1 | i
CC1CCC(NC(=O)CN2CCN(Cc3ccc(F)cc3)C2=O)CC1 (stereo not drawn) | i
CN(CCCn1cccn1)C(=O)c1ccc(-c2ccccc2Cl)o1 | i
O=S(=O)(N=C(c1ccccc1F)N1CCOCC1)c1ccccc1 | i
Cc1ccccc1Oc1ccc(N2C(=O)C3C4C=CC(C5CC45)C3C2=O)cc1 (stereo not drawn) | i
COc1ccc(NC(=O)CCCc2nc3cccnc3n2Cc2ccc(F)cc2)cc1OC | i
COc1ccc(Nc2cc(C)nc(Nc3ccc(NC(=O)c4ccc(C(F)(F)F)cc4)cc3)n2)cc1 | i
COCc1ccc(CN2CCOc3ccc(C(C)(O)COc4ccccc4)cc3C2)o1 (stereo not drawn) | i
Cc1cccc(C(=O)Nc2ccc(C)c(OCc3cc(=O)n4cccc(C)c4n3)c2)c1 | 33%*
CC(C)CCNS(=O)(=O)c1ccc2c(c1)C(=O)c1cc(S(=O)(=O)NCCC(C)C)ccc1-2 | 36%*
Cc1cc(/C=C2/C(=O)NC(=O)N(c3ccccc3)C2=O)c(C)n1-c1ccc([N+](=O)[O-])cc1 | i
Cc1cc(Nc2ccccc2)nc(Nc2ccc(NC(=O)c3cccc(Br)c3)cc2)n1 | i
O=C(CSc1nc2ccccc2s1)c1ccccc1[N+](=O)[O-] | 33%*
Cc1c(O)ccc2c(=O)c(-c3ccccc3)c(C(F)(F)F)oc12 | i
Nc1nc2ccccc2nc1N | i
CNCC(=O)NC(c1cc(C)ccn1)C1CC1 (stereo not drawn) | i
Cc1cc(C)n(-c2n[nH]c(=O)c3ccccc23)n1 | i
C=C(C)CN(CC)Cc1cc(OC)c(OC)c(OC)c1 | i
